Screens deposited in PubChem BioAssay by National Center for Advancing Translational Sciences (NCATS).
aSyn rescue = rescues yeast growth from alpha-synuclein toxicity. Yeast expressing alpha-synuclein, growth rescue, BacTiter-Glo, 24 h. Potency, µM (highest dose often 46.1 µM), most hits filed as activators. hit rate 0.14% among 370,000. AID 652106; further: nearly all actives have a fitted effect of over 65% in size
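Screening used galactose-induced yeast with toxic alpha-synuclein levels, exposed to compound for 24 hr at 30 deg C. Cell growth, read with BacTiter-Glo luminescence, gave the measured signal.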
TDP-43 yeast inh = inhibitors of TDP-43 toxicity in yeast; TDP-43 expressing yeast growth rescue, BacTiter-Glo, 24 h; Potency, µM (highest dose often 46.1 µM), hits mostly activators; hit rate 1.8% among 410,000; AID 652104; further: nearly all actives have a fitted effect of over 50% in size
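Growth rescue of TDP-43-toxic yeast measured as ATP luminescence (BacTiter-Glo). Cells grown to mid-log in raffinose, induced in galactose at OD600=0.02, exposed to compound 24 hr at 30 deg C.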
FUS yeast rescue = suppressors of FUS proteinopathy in yeast | S. cerevisiae FUS-expressing, growth rescue, OD600, 24 h | Potency, µM (highest dose often 76.6 µM), usual class: activators | hit rate 0.24% among 390,000 | AID 1347120; further: nearly all actives have a fitted effect of over 55% in size
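Toxicity suppression screen in FUS-yeast. Cells induced with 2% galactose, starting OD 0.005, treated 24hr at 30C with compounds at multiple final concentrations; growth by OD600.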
Akt phos inh = inhibitors of Akt phosphorylation; Neuro2A IGF-stimulated pAkt S473 HTRF, 20 min; stronger effect = lower value; activity change, % for hits at 50 µM; hit rate 0.32% among 360,000; in the data active means activity change below about -80%; inconclusive means mostly about -51% to -80%
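Neuro2A cells (4,500/well, DMEM with 0.5% FBS) were treated with compound at a single 50 µM final concentration, stimulated with 6 nM IGF for 20 min at 37 °C, and lysed. Phospho-Akt Ser473 was read by HTRF as 665/615 ratio ×10^4.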
Abeta yeast res = A-beta toxicity reversal in yeast; yeast expressing A-beta42, growth rescue, OD600, 48 h; response scale: 0% DMSO, 100% iron-clioquinol control; Potency, µM (titrated, usually from 46.1 µM), most hits filed as activators; hit rate 0.063% among 410,000; further: nearly all actives have a fitted effect of over 55% in size
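Yeast growth medium received pinned compounds, then yeast cells expressing toxic A-beta were added; plates incubated at 30 C for 48 hr. Growth read as absorbance at 600 nm, normalized to DMSO and equimolar FeCl3 plus clioquinol controls.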
Of the large screens only hits and unclear results are named; the others gave an inactive call. Most compounds without a hit are left out; they make up all but 2.3% or so of the library. Unless noted, the call rests on the fitted dose curve; in most records, active means well fitted curve in the direction sought with a large enough effect; inconclusive means small, poorly fitted or top-dose-only effect, or another doubt; inactive means no such curve, though single readings can be large; an effect the other way counts as inactive or inconclusive.

Cn1c(=O)c2nc(-c3ccccc3)c(-c3ccccc3)nc2n(C)c1=O	TDP-43 yeast inh 31.6µM
O=C1CSC(c2cccc(Cl)c2Cl)N1c1ccccn1 (configuration not stated)	TDP-43 yeast inh 14.1µM
COC(=O)c1cccc2c1-c1ccccc1/C2=N\NC(N)=O	none
CCOC(=O)/C(C#N)=C/Nc1ccccc1OC	TDP-43 yeast inh inconclusive, Akt phos inh -98.5%
O=C(C1CCN(S(=O)(=O)Cc2ccccc2)CC1)N1CCN(c2ccccc2)CC1	none (no result: aSyn rescue, Akt phos inh)
CCCNC(=O)c1ccc(COc2cccc3ccccc23)o1	TDP-43 yeast inh 18µM
CCOc1ccc(C2c3[nH]c4ccccc4c3CCN2C(=O)CCc2ccccc2)cc1 (configuration not stated)	none (no result: aSyn rescue, Akt phos inh)
Fc1ccc(C2=CC(c3ccc(Br)o3)n3ncnc3N2)cc1 (configuration not stated)	TDP-43 yeast inh 18µM (no result: FUS yeast rescue)
CCn1c2ccccc2c2cc(/C=N/n3cn[nH]c3=S)ccc21	TDP-43 yeast inh 16µM
COC(=O)c1ccc2nc3c(cc2c1)[C@@H]1CCN2C(=O)CCC[C@H](C3)[C@H]12	none
CSc1ccccc1OCc1cc(C(=O)NCc2csc(C(C)C)n2)no1	TDP-43 yeast inh inconclusive
Cc1ccc(S(=O)(=O)N2CCN(c3nc(-c4cccs4)nc(C)c3C)CC2)cc1	none (no result: TDP-43 yeast inh, FUS yeast rescue, Akt phos inh, Abeta yeast res)
Cc1cccc(C)c1NC(=O)C(C1CC1)n1c(=O)c(-c2ccccc2)nc2ccccc21 (configuration not stated)	aSyn rescue inconclusive, TDP-43 yeast inh 13µM
COc1ccc2[nH]c3c(=O)n(CCCCC(=O)N4CCCC4)c(=S)[nH]c3c2c1	FUS yeast rescue 39.8µM
CC(=O)Nc1ccc(C(=O)OCc2ccccc2Cl)cc1	TDP-43 yeast inh 20µM
Cc1ccc(F)cc1NS(=O)(=O)c1ccc(Cl)s1	TDP-43 yeast inh 35.5µM
Cc1ccccc1Cn1nnc2c(=O)[nH]c(C3CCN(C(=O)c4ccccc4Cl)CC3)nc21	none (no result: aSyn rescue, Akt phos inh)
COc1cc(C=CC(=O)c2ccccc2)cc(OC)c1OC	aSyn rescue inconclusive, TDP-43 yeast inh 14µM
COC(=O)[C@]12C[C@H](CC(=O)NCc3ccc(OC)c(OC)c3)C(=O)N(Cc3cccc4ccccc34)C1=C[C@H](C1CCCC1)O[C@@H]2C	FUS yeast rescue 13µM (no result: aSyn rescue, TDP-43 yeast inh, Akt phos inh, Abeta yeast res)
C[C@]12c3[nH]c4ccc(Cl)cc4c3CCN1C(=O)[C@@H](CC(=O)NCc1cccc(C(F)(F)F)c1)C[C@@H]2C(=O)N1CCOCC1	FUS yeast rescue inconclusive
COc1ccccc1-c1noc(CCC(=O)Nc2cccc(C(F)(F)F)c2)n1	TDP-43 yeast inh inconclusive, Akt phos inh -105%
Cc1ccc(-c2cc3ncc4c(n3n2)-c2cc(Cl)ccc2OC4)cc1	none (no result: aSyn rescue, Akt phos inh)
CC(C)(C)C(=O)Nc1nc2nc(-c3ccccc3)cc(=O)n2[nH]1	none (no result: aSyn rescue, Akt phos inh)
CCc1ccccc1N1CSC2=C(C#N)C(c3cc(OC)c(OC)cc3OC)CC(=O)N2C1 (configuration not stated)	TDP-43 yeast inh 0.0316µM, FUS yeast rescue inconclusive
O=C(O)Cn1cc(/C=C/[N+](=O)[O-])c2ccccc21	none
CCc1nc(N2CCN(C(=O)c3ccccc3)CC2)c(C#N)c2c1COC(C)(C)C2	TDP-43 yeast inh 20µM
O=C(COc1ccccc1Cl)N1CCc2ccccc2C1	TDP-43 yeast inh 12.6µM
CC(C)(C)OC(=O)N1CCC(c2c(C(=O)Nc3ccc4c(c3)OCO4)cnn2-c2ccc(F)cc2F)CC1	FUS yeast rescue inconclusive (no result: aSyn rescue, Akt phos inh)
CCOc1ccccc1NC(=O)c1cccc2ccccc12	TDP-43 yeast inh 7.94µM
COc1ccccc1CCNC(=O)C(=O)NCC(c1ccco1)S(=O)(=O)c1ccccc1 (configuration not stated)	FUS yeast rescue inconclusive (no result: aSyn rescue, Akt phos inh)
Cc1cccc(C)c1NC(=O)CSc1nnc(-c2ccco2)c(-c2ccco2)n1	TDP-43 yeast inh 22µM
Cc1ccc(NCSc2ccc(Cl)cc2)cc1	TDP-43 yeast inh 7.1µM, Abeta yeast res inconclusive
